SENP6 block = blocks the human protease SENP6. Q9GZR1. Recombinant SENP6 catalytic domain, aminoluciferin luminescence. hit rate 1.8% among 330,000. inhibition, % at 10 µM;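 active = inhibition above about 50% at the single tested dose, limit read from the data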;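 also: plate controls were DMSO wells with enzyme for no effect and DMSO wells lacking enzyme for full effect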
Target sequence (Q9GZR1 628-1112 limits assumed): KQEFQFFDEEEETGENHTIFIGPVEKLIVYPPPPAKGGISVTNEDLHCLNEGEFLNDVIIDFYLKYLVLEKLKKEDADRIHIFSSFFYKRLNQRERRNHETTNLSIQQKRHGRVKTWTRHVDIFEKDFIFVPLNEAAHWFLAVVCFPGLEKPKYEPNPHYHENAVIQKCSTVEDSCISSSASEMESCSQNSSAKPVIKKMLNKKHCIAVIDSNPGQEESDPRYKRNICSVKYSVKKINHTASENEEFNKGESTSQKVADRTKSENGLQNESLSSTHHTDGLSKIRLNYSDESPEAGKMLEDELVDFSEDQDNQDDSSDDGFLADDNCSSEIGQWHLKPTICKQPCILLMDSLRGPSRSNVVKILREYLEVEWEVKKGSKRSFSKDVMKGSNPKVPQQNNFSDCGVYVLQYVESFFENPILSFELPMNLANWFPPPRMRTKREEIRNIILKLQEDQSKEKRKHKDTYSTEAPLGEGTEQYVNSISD
SENP7 block = blocks the human protease SENP7; Q9BQF6; recombinant SENP7, Z-RLRGG-aminoluciferin luminescence, 40 min; inhibition, % at 5 µM; hit rate 1.5% among 330,000;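 active = inhibition above about 50% at the single test dose, limit read from the data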;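 also: plate controls were DMSO with enzyme for no effect and no enzyme buffer wells for full effect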
Platelet DG rel = platelet dense granule release activity; human platelet-rich plasma, SFLLRN dense granule ATP release, luminescence; hit rate 0.22% among 300,000; AID 1663; inhibition, %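 (compounds screened at 7.5 µM in platelet-rich plasma)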;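 active = mean replicate score, as percent of positive control, at or above 50; inconclusive = mean below 50 but at least one replicate at or above 50; inactive = mean and every replicate below 50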
SENP8 block-1 = inhibitors of human SENP8 protease. Q96LD8. recombinant SENP8, Nedd8 substrate fluorescence. inhibition, % at 20 µM. hit rate 0.64% among 360,000; in the data active = inhibition mostly above about 40%, no sharp cut-off; inactive = mostly below about 27%
SENP8 block-2 = SENP8 protease inhibition. hit rate 1.2% among 330,000. Q96LD8. inhibition, % at 10 µM. purified SENP8, Z-RLRGG-aminoluciferin cleavage, luminescence; in the data active = inhibition above about 50%
SENP8 conf = confirmation of human SENP8 protease inhibitors. shares compounds with SENP7 block. Recombinant SENP8, Z-RLRGG-aminoluciferin luminescence, 60 min. inhibition, % at 12.5 µM. hit rate 40% among 6,200. AID 488912;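 active = mean inhibition across replicates above about 50%, limit read from the data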
SENP6 conf = confirmation of human SENP6 protease inhibitors; inhibition, % at 12.5 µM; hit rate 58% among 6,200; shares compounds with SENP7 block; recombinant SENP6, Z-RLRGG-aminoluciferin luminescence
SENP7 conf = confirmation of human SENP7 protease inhibitors; recombinant SENP7, Z-RLRGG-aminoluciferin luminescence, 40 min; inhibition, % at 12.5 µM; shares compounds with SENP7 block; hit rate 69% among 6,200; AID 488917
Casp3 SENP sel = caspase-3 inhibition (SENP selectivity assay); inhibition, % at 12.5 µM; purified caspase-3, Z-DEVD-aminoluciferin luminescence, 60 min; AID 488918; shares compounds with SENP7 block; hit rate 60% among 6,200;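 active = mean inhibition above about 50%, limit read from the data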;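 also: plate controls were enzyme with DMSO for no effect and wells without caspase-3 for full effect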
SENP luc ctr = counter-screen for SENP inhibitors: luminescence interference; shares compounds with SENP7 block; Pre-incubated SENP8/Z-RLRGG-aminoluciferin, luciferase luminescence interference; inhibition, % at 12.5 µM; hit rate 39% among 6,200;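 active = mean inhibition above about 50% when retested at one dose, limit read from the data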;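 also: plate controls were DMSO wells with completed reaction for no effect and substrate without enzyme for full effect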
Starred values were filed as active, the others as inactive; ? = inconclusive; nt = not tested or not shown. Most compounds without a hit are left out; they make up all but 2.4% or so of the library.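 The calls were made as follows, unless noted: active = mean inhibition above about 50% in the one-dose retest (limit read from the data); inactive = the rest.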

SMILES | SENP6 block | SENP7 block | Platelet DG rel | SENP8 block-1 | SENP8 block-2 | SENP8 conf | SENP6 conf | SENP7 conf | Casp3 SENP sel | SENP luc ctr
COc1ccccc1Nc1ccc2nonc2c1[N+](=O)[O-] | -3 | -1 | -5 | 20 | 4 | nt | nt | nt | nt | nt
N=c1oc2ccccc2cc1C(=O)Nc1ccccc1 | 86* | 93* | 21 | 18 | 89* | -5 | 56* | 78* | 47 | 6
Cc1occc1C(=O)N/N=C/C=C/c1ccc(N(C)C)cc1 | 50 | 46 | -2 | -386 | 39 | nt | nt | nt | nt | nt
CCCC(=O)c1cc2c(cc1NC(=O)c1ccccc1F)OCCO2 | -8 | 5 | 3 | -84 | -2 | nt | nt | nt | nt | nt
CN(C)C(=O)COC(=O)c1ccccc1Nc1ccc(SC(F)F)cc1 | -4 | 62* | 0 | -172 | 52* | 30 | 60* | 84* | 25 | 6
O=C(Oc1ccc2ccccc2c1Cl)N1CCCC1 | 73* | 57* | 1 | 16 | 38 | 48 | 52* | 84* | 53* | 59*
Cc1ccc(CSc2nc3ncccc3[nH]2)cc1 | 81* | 67* | 3 | 11 | 64* | 7 | 77* | 95* | 43 | 81*
CN1CCSc2ccc(C(=O)Nc3cc(F)ccc3F)cc21 | 88* | 89* | 0 | -421 | 76* | 86* | 86* | 96* | 79* | 25
CCn1c(SCc2ccccc2Cl)nc2ccccc21 | 59* | 17 | 1 | 32 | 17 | 42 | 44 | 71* | 27 | 20
O=C(CNS(=O)(=O)c1c(F)cccc1F)NC1CCCc2ccccc21 (configuration not stated) | 13 | 4 | nt | 6 | 5 | nt | nt | nt | nt | nt
CC1CCN(C(=O)c2ccc3c(c2NCCO)C(=O)c2ccccc2C3=O)CC1 | 5 | 3 | -5 | 35 | 6 | nt | nt | nt | nt | nt
O=C(O)c1ccc(N/N=C/c2ccc(-c3ccccc3Cl)o2)cc1 | 98* | 88* | 6 | -429 | 97* | 99* | 100* | 103* | 66* | 97*
Cc1ccc(C(=O)Nc2ccc([N+](=O)[O-])cn2)o1 | 53* | 19 | 11 | 17 | 12 | 35 | 29 | 72* | 77* | 24
O=C(Nc1ccc(-c2nc3ccccc3[nH]2)cc1)c1ccco1 | 91* | 86* | 0 | -69 | 84* | 87* | 87* | 96* | 88* | 65*
c1ccc(Oc2cc(-n3cccn3)ncn2)cc1 | 54* | 46 | 10 | 5 | 41 | 3 | 33 | 75* | 68* | 14
Cc1ccc(-c2cc(-c3ccccc3)no2)c(O)c1 | nt | nt | 38 | -61 | nt | nt | nt | nt | nt | nt
O=C(Nc1ccccc1)N1CCCC(CNS(=O)(=O)Cc2ccccc2)C1 (configuration not stated) | 4 | 2 | 4 | 6 | 6 | nt | nt | nt | nt | nt
CCOC(=O)[C@]12CCC=C1N(Cc1cccc3ccccc13)C(=O)[C@H](CC(=O)N1CCCC1)C2 | nt | nt | nt | 12 | nt | nt | nt | nt | nt | nt
Cc1ccc(N=Nc2ccc3ccccc3c2O)cc1 | 46 | 100* | 2 | 16 | 90* | 6 | 7 | 1 | 2 | 7
O=C(NCCN1CCOCC1)c1cccc(S(=O)(=O)Nc2ccc(Br)cc2)c1 | 10 | 4 | nt | 4 | -4 | nt | nt | nt | nt | nt
Oc1c(Br)cc(/C=N/Nc2nncc3ccccc23)cc1Br | 72* | 17 | 20 | nt | 69* | 8 | 11 | -1 | 7 | 0
CC(=O)c1sc(NC(=O)c2ccccc2C)nc1C | 79* | 82* | 5 | 6 | 67* | 40 | 67* | 93* | 90* | 52*
CCOC(=O)c1c(C)c(-c2ccccc2)n(CC(=O)N2CCN(C)CC2)c1C | -26 | 9 | -2 | -4 | -4 | nt | nt | nt | nt | nt
COc1cc(/C=C2/SC(=S)N(Cc3ccccc3)C2=O)ccc1OCC(=O)O | 7 | -5 | -1 | 14 | -12 | nt | nt | nt | nt | nt
OC(c1cccc(Cl)c1)c1ncc(-c2cccc3ccccc23)[nH]1 (configuration not stated) | nt | nt | nt | -314 | nt | nt | nt | nt | nt | nt
SMILES | SENP6 block | SENP7 block | Platelet DG rel | SENP8 block-1 | SENP8 block-2 | SENP8 conf | SENP6 conf | SENP7 conf | Casp3 SENP sel | SENP luc ctr
O=C(Nc1ccccc1N1CCOCC1)c1cccc2c(Br)cccc12 | 5 | -2 | 5 | 2 | -7 | nt | nt | nt | nt | nt
O=C(CCCN1C(=O)/C(=C/c2ccccc2Cl)SC1=S)Nc1cccnc1 | 36 | 51* | -2 | 18 | 47 | 0 | 48 | 14 | 24 | 6
COC(=O)c1cn(CCC#N)nc1-c1ccc2ccccc2c1 | 7 | -4 | 5 | 7 | 3 | nt | nt | nt | nt | nt
CCOc1ccc(/C=C2/SC(=O)NC2=S)cc1 | 74* | 10 | -21 | 12 | 45 | 19 | 20 | 41 | 8 | 22
COC(=O)c1cc(N/C(N)=N/c2nc(C)cc(C)n2)cc(C(=O)OC)c1 | nt | nt | nt | 14 | nt | nt | nt | nt | nt | nt
CCN1CCN(c2oc(-c3ccccc3)nc2S(=O)(=O)c2ccc(C)cc2)CC1 | -12 | -8 | nt | -4 | 5 | nt | nt | nt | nt | nt
C=CCSc1nnc(-c2ccc(Cl)cc2Cl)o1 | 60* | 57* | -2 | 12 | 31 | 18 | 48 | 77* | 56* | 39
CN1C(=O)/C(=C\c2ccc(OC(=O)c3ccco3)cc2)SC1=S | 74* | 72* | 5 | 13 | 41 | 27 | 25 | 4 | 43 | 35
Cc1ccc(C)c(NC(=O)CN(C)S(=O)(=O)c2cccc3cccnc23)c1 | -3 | 0 | 2 | 10 | 3 | nt | nt | nt | nt | nt
CCOC(=O)[C@@H]1[C@H]2COc3ccccc3[C@H]2N2C(=O)N(c3cccc(C)c3)C(=O)[C@]12C | -9 | -7 | nt | 12 | -10 | nt | nt | nt | nt | nt
O=C(Nc1ccc2c(c1)OCCO2)c1ccc(Br)cc1 | 71* | 61* | 3 | -7 | 59* | 71* | 70* | 90* | 68* | 50
Cc1nnsc1NC(=O)OCc1ccccc1Cl | 55* | -5 | -32 | 15 | 12 | 35 | 36 | 63* | 37 | 44
CCCc1[nH]n(-c2ccc([N+](=O)[O-])cc2)c(=O)c1C=NCCN1CCNCC1 | 92* | 87* | 1 | nt | 84* | 78* | 50* | 57* | 85* | 69*
Cc1cccc(Nc2nc(-c3ccc(F)cc3)cs2)n1 | 96* | 85* | 1 | 11 | 84* | 11 | 81* | 97* | 56* | 12
